Source: PubChem (Broad Institute)
Sampled rows, rich in hits. Any-hit rate of the full collection: about 2.1%.
rRNA inh HTS: inhibitors of bacterial rRNA selective over humanized ribosomes; E. coli WT GFP vs humanized-ribosome RFP mutants, fluorescence, 24 h; active compounds read low; DMSO median 0, no signal -100; GFP signal change (wild-type ribosome), % (concentration not given with the values); actives 1.6% (n = 350,000);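 active = significant combined selectivity score with lowered wild-type GFP, culture density cut under 30%, mutant RFP and density less affected; inactive = any of these conditions unmet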
PvdQ inh: blocks Pseudomonas aeruginosa PvdQ acylase activity. purified PvdQ acylase, fluorescence plate reader. inhibition, % at 10 µM. actives 0.063% (n = 340,000). AID 488965; in the data active = inhibition above about 30%, passing the limit was not always enough; inconclusive = no clear call, values can overlap the other calls;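 note: 0% = vehicle neutral wells and 100% = reference inhibitor wells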
CFTR F508del cor: CFTR F508del correction in bronchial cells; CFBE cells, YFP halide quenching; stimulated with forskolin plus potentiator P3; % fluorescence drop versus neutral controls; activity (quench increase), % at 7.58 µM; actives 0.36% (n = 350,000);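 active = mean added fluorescence quench of at least 8% versus neutral control, with both replicates also reaching 8%; inconclusive = only one of the mean or replicate conditions met; inactive = mean below 8% and not both replicates reaching 8%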;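 note: cells transiently co-express mutant CFTR-F508del with the halide-sensitive YFP; corrector assay measuring rescue of mutant channel to the surface after 24 h compound exposure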
ERAP1 inh: ERAP1 (human) enzyme inhibition. recombinant ERAP1, Leu-AMC fluorescence, 60 min. inhibition, % at 10.7 µM. actives 0.15% (n = 340,000). AID 652197;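 active = mean replicate inhibition of at least 30%, or all replicates individually reaching that 30% level; inactive = mean below 30% and not every replicate reaching it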;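 note: 0% = neutral control wells and 100% = L-leucinethiol positive control wells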
ARNT TACC3 PPI: disruptors of human ARNT/TACC3 interaction; AlphaScreen His-ARNT PAS-B/GST-TACC3 binding, luminescence; TACC3 fragment carries E629A point mutation; inhibition, % at 9.99 µM; actives 0.66% (n = 390,000); AID 623870;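 active = mean inhibition of replicates at least 50% and at least half of replicates each reaching 50%; inconclusive = half or more replicates reach 50% but mean below 50%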;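 note: 0% = complete ARNT plus TACC3 wells and 100% = ARNT alone without TACC3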
AID977621: growth inhibition of wild-type GFP E. coli, dose response, H69 mutant RFP, cherry-pick | shares compounds with rRNA inh HTS | E. coli wild-type GFP strain growth, fluorescence, 24 h | activity change, negative = inhibition at 50 µM | 1,900 tested, under 10 active | AID 977621;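 active = Wild-type ribosome reporter drop at least double the humanized mutant ribosome reporter drop, growth loss under a set limit; inconclusive = no clear call, values can overlap the other calls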;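 note: wild-type GFP and H69 mutant RFP strains grown together 50/50 in each well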
AID977628: E. coli growth inhibition, wild-type GFP versus h24 humanized RFP strain, dose response, h24 mutant RFP vs wild-type GFP, cherry-pick; activity change, negative = inhibition at 50 µM; 1,900 tested, under 10 active; shares compounds with rRNA inh HTS; E. coli WT GFP strain growth, fluorescence, 24 h;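 active = compound lowering the normal-ribosome reporter at least twice as much as the humanized-ribosome reporter, growth loss under a set limit; inconclusive = no clear call, values can overlap the other calls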;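 note: wild-type GFP and h24 humanized RFP strains co-cultured 1 to 1 per well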
An asterisk follows results filed as active; ? = inconclusive; nt = not tested or not shown.

SMILES	rRNA inh HTS	PvdQ inh	CFTR F508del cor	ERAP1 inh	ARNT TACC3 PPI	AID977621	AID977628
CC(C)c1nc(C(=O)N2CCc3c([nH]c4ccccc34)C2c2ccccn2)cs1 (stereo not given)	-30	9	-1	-1	nt	nt	nt
CC(C)NC(=O)N[C@H]1C=C[C@H](CC(=O)NCc2ccc(Oc3ccccc3)cc2)O[C@H]1CO	-5	nt	3	1	-1	nt	nt
COC(=O)CCCCCCC(=O)Nc1ccc(NC(=O)CCCC[P+](c2ccccc2)(c2ccccc2)c2ccccc2)cc1	nt	nt	0	-2	-19	nt	nt
CC(=O)N1[C@H](CO)[C@H](c2ccc(-c3cccnc3)cc2)[C@H]1CNC(=O)C1CCC1	1	nt	0	0	nt	nt	nt
COc1ccc(NC(=O)Nc2ccc3c(c2)C(=O)N([C@@H](C)CO)C[C@@H](C)[C@H](CN(C)C(=O)NC(C)C)OCCCC[C@@H](C)O3)cc1	-2	nt	0	0	-8	nt	nt
CCOC(=O)CN1C(=O)C(CC)Oc2ccc(Cl)cc21 (stereo not given)	-30*	-12	-1	1	-1	-14	-16
COc1ccc(CNC(=O)c2cc3c(s2)CN(Cc2ccccc2)C3)cc1	-22*	-10	-2	1	1	-20	nt
Cc1cc(C)c(NC(=O)C(C)c2cccc(C(=O)c3ccccc3)c2)c(C)c1 (stereo not given)	-17*	4	1	-3	-7	-2.7	nt
Nc1[nH]c(C(=O)c2ccccc2)c(-c2ccc(Cl)cc2)c1C(=O)NCCc1c[nH]c2ccccc12	-19*	nt	2	-2	nt	-13	nt
Cc1ccc(CCN2C(=O)c3ccccc3C2C(=O)NCc2cccnc2)cc1 (stereo not given)	-38*	-16	-4	1	-5	7.8	?
CC(=O)NC[C@@H]1[C@@H](c2ccc(C3=CCCC3)cc2)[C@H](CO)N1Cc1cccnc1	-1	nt	2	nt	-5	nt	nt
C[C@@H]1CCCCO[C@@H](CN(C)S(=O)(=O)c2ccc(F)cc2)[C@@H](C)CN([C@H](C)CO)C(=O)c2cc(NS(=O)(=O)c3ccccc3)ccc2O1	4	nt	2	4	-2	nt	nt
CCN(Cc1ccccc1)C(=O)COC(=O)c1cc(Cl)nc(Cl)c1	-35*	-12	-2	-2	3	-18	-4.4
CSC1=NCCN1S(=O)(=O)c1ccc2ccccc2c1	-5	-11	-1	0	-2	nt	nt
Cc1ccc(C)c(NC(=S)NCCc2c[nH]c3ccccc23)c1	-17	-3	0	11	4	nt	nt
O=C(Cc1ccc(Cl)cc1)c1ccc(O)cc1	-37*	-8	-2	-2	-6	-3.6	?
Cc1ccc(NS(=O)(=O)c2cc(C(=O)N3CCc4ccccc4C3)ccc2Cl)cc1	-29*	-8	-1	-5	1	-21	nt
CCO[C@@H]1OC(C(=O)NCc2ccccc2)=C[C@H](c2ccccc2)[C@H]1CCCO	5	-1	1	-1	3	nt	nt
CO[C@H]1CN(C)C(=O)c2ccc(NC(=O)C3CCC3)cc2OC[C@@H](C)N(CC2CCCCC2)C[C@H]1C	5	nt	1	3	12	nt	nt
COc1ccc(-c2cc(C(=O)N(C)CCc3ccc(OC)c(OC)c3)c3ccccc3n2)cc1	-25*	6	1	1	-16	?	nt
COc1cc(NC(=S)Nc2cccc(C)n2)cc(OC)c1OC	-13	-16	2	0	0	nt	nt
C[C@@H]1CN([C@H](C)CO)C(=O)c2cc(N(C)C)ccc2O[C@H]1CN(C)CC1CCCCC1	4	nt	-1	nt	nt	nt	nt
CN(C)CC(=O)N[C@@H]1CC[C@@H](CCNC(=O)Nc2ccc(Cl)cc2)O[C@H]1CO	-28*	nt	0	-2	24	nt	?
CCOC(=O)C(C)(C)n1nnc(-c2ccc([N+](=O)[O-])cc2)n1	-23*	-2	-1	8	-16	-7.4	?
COc1ccc(-c2nc3c(C)cc(Br)cn3c2Cc2ccc(C)cc2)cc1OC	-6.1*	nt	7	-3	nt	nt	?
SMILES	rRNA inh HTS	PvdQ inh	CFTR F508del cor	ERAP1 inh	ARNT TACC3 PPI	AID977621	AID977628
CC(C)(C)NC(=O)C(c1ccncc1)N(Cc1ccc(F)cc1)C(=O)c1ccc(-c2ccccc2)[nH]1 (stereo not given)	-21*	-1	6	0	2	10	1.3
COc1ccc(C(c2c(C)[nH][nH]c2=O)c2c(C)[nH][nH]c2=O)cc1Br	22	-13	1	1	20	nt	nt
CCCCNC(=O)c1c(N)[nH]c(C(=O)c2ccccc2)c1-c1ccccn1	-27*	nt	0	-3	nt	-2	-15
Cc1ccc(S(=O)(=O)N[C@@H]2CC[C@@H](CCNC(=O)Nc3ccc(Cl)cc3)O[C@@H]2CO)cc1	-11	nt	1	1	nt	nt	nt
COC(=O)c1ccc2nc(-c3ccco3)c(Cc3ccc(C)cc3)n2c1	-29*	nt	0	2	nt	-6.3	?
COc1ccc2c3c([nH]c2c1)[C@@H](CO)N(C(=O)c1ccc(F)cc1)CC31CN(S(=O)(=O)c2cccs2)C1	-6	nt	-2	0	nt	nt	nt
O=C1NCCCC1C(=O)N/N=C/c1ccc([N+](=O)[O-])cc1 (stereo not given)	16	nt	0	nt	nt	nt	nt
Cc1cccc(NCc2ccc(O)c3ncccc23)c1	-13	4	-4	1	-4	nt	nt
O=S1(=O)N[C@H](Cc2ccccc2)COc2cccc(N3CCC[C@H]3CO)c21	-22*	nt	1	nt	nt	-9.2	nt
CN1[C@H](C(=O)Nc2nccs2)[C@@H](CO)[C@@H]2Cn3c(ccc(-c4ccccc4F)c3=O)[C@@H]21	0	nt	nt	0	-1	nt	nt
O=C(Nc1cccc2c1CCCC2)c1ccco1	-21*	-6	0	0	1	-9.2	-11
C[C@H](CO)N1C[C@H](C)[C@H](CN(C)C(=O)CCCN(C)C)OCCCC[C@H](C)Oc2ccc(NC(=O)Nc3cccc4ccccc34)cc2C1=O	-1	nt	0	2	-2	-7.2	?
CCn1c(SCC(=O)Nc2ccc(OC)cc2)nc2nc3c(cc2c1=O)CCCC3	-28*	-3	1	-3	1	0.3	?
Nc1[nH]c(C(=O)c2ccccc2)c(-c2ccc3c(c2)OCO3)c1C(=O)NCCc1c[nH]c2ccccc12	-15*	nt	0	1	nt	?	nt
C[C@H](CO)N1C[C@H](C)[C@H](CN(C)S(=O)(=O)c2cn(C)cn2)Oc2ccc(NC(=O)CCC(F)(F)F)cc2CC1=O	3	nt	2	nt	-3	nt	nt
O=C(NCc1cccs1)c1ccc(Cl)c(S(=O)(=O)N2CCCC2)c1	-19*	-2	-2	-3	-4	nt	0.26
